The full ranking holds about 39,000 sequences; the median of “fluorescence intensity (a.u.)” is about 4,300, and the highest 2% start at about 39,000. What follows is part of a selection rich in the highest values, with near analogues and random picks from the rest.

The assay addresses T1, OsSMF1 (Oryza sativa, UniProt Q6ZLB0 1-436).
T1 sequence: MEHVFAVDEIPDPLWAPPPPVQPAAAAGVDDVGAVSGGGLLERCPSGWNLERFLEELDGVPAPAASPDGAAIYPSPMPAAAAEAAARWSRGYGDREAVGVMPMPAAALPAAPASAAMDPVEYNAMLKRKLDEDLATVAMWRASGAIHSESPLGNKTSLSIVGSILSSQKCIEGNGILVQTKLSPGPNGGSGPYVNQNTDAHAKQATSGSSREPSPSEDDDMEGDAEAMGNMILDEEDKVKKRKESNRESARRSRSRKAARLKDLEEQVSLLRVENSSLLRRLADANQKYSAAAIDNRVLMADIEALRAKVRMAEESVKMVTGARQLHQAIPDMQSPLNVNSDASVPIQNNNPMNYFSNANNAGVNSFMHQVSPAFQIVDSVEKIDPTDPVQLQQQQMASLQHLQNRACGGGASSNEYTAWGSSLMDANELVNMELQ
Description: protein-binding microarray (RPBM); PBS, 2% BSA, 51.3 ng/ul salmon testes DNA, 50 uM zinc acetate, 200 nM TF, 25 C, 1 h; high values mean tight binding. As to conditions: protein: recombinant; tags: N-terminal polyhistidine and DsRed monomer fusion (pET32a); chain copies: 2; label: CyDye5-dUTP incorporated in the synthesized complementary strand; 3' TTTTT single-stranded linker to array surface; dsDNA, one strand shown. In outline: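 Binding signal here means per-feature fluorescence intensity in arbitrary units. The values were read on an Axon 4000B scanner after a custom Agilent array, double-stranded by primer extension with Cy5-dUTP, was incubated with 200 nM protein at 25 °C for 1 h in PBS with 2% BSA, salmon testes DNA and 50 µM zinc acetate, then washed. The proteins were transcription factors with an N-terminal polyhistidine tag and DsRed, expressed in E. coli BL21-CodonPlus and purified on Ni–NTA.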
In the case of “AAGCTGTTTCACAAGGCAGTTTTGCATACGTGGCGGGCTGCGGAGTCACCTAGTGCAG”, the binding signal was 21500 fluorescence intensity (a.u.).
Consider “AAAACCTGACTTTGCATCATTAGACGATTTGTCCATTGAACGGAGTCACCTAGTGCAG”, for which the binding signal was 3160 fluorescence intensity (a.u.).
Turning to “ATATACATATACATATATATACACACACACGTATACATAGCGGAGTCACCTAGTGCAG”, the binding signal is 4840 fluorescence intensity (a.u.).
With “TCCTCCCATCTCTCTCTCTTTTGCCCACACTCTTTTCACACGGAGTCACCTAGTGCAG”, the binding signal is 5660 fluorescence intensity (a.u.).
Under “CTAAAACCACATATAAGGAGTGTCCTGTAGCAAAATTTCCCGGAGTCACCTAGTGCAG” stands 4200 fluorescence intensity (a.u.); under “ATGCAGGCCACCTCACGCCACACGCTGTATCGCGCCCATACGGAGTCACCTAGTGCAG”, 5790 fluorescence intensity (a.u.); under “CTTCAGTCCCGGTTGGTAAGGCTCAGCCGGCCACGTGGCTCGGAGTCACCTAGTGCAG”, 17200 fluorescence intensity (a.u.).
Regarding “TATGGAGTGAAATGTCAGACTCCAAATGACTTATATGATGCGGAGTCACCTAGTGCAG”, the binding signal is 64100 fluorescence intensity (a.u.).
With “TAAAGCTTTTATGAATGAATAGCCTCGCTGGCAAGTGGGCCGGAGTCACCTAGTGCAG”, the binding signal was 3560 fluorescence intensity (a.u.).
As to “TTCAACGGCGCGTGCCGACGTGGCCGCTGCGGCGTGCGTGCGGAGTCACCTAGTGCAG”, the binding signal was 10300 fluorescence intensity (a.u.).
Regarding “CAAATGCCACCTAAGCGCCACGTCAACCCCATAGACTAGGCGGAGTCACCTAGTGCAG”, the binding signal is 34200 fluorescence intensity (a.u.).
To “CTCACTCGCTTGCGCTTCACCTCGCGGCATCGACTTCCTACGGAGTCACCTAGTGCAG” belongs 3630 fluorescence intensity (a.u.); to “TATGCGTGGGTCACTGGGCCCACACGTCATCCTCACGTGGCGGAGTCACCTAGTGCAG”, 49000 fluorescence intensity (a.u.).
For the sequence “TCCAATCCTGCGTGGAGTAATTTATTTCAAGCGCAACAGGCGGAGTCACCTAGTGCAG”, the binding signal is 3630 fluorescence intensity (a.u.).
Consider “GGATCGAAACTTGTGTTAAACACGTCAACTTCATGCATCTCGGAGTCACCTAGTGCAG”, for which the binding signal was 3310 fluorescence intensity (a.u.).
With “TTTCCCCGGTGGATCGTGTTCGGACACGTCGCGGCCCCTCCGGAGTCACCTAGTGCAG”, the binding signal was 6200 fluorescence intensity (a.u.).
To “GGATCAAATTGCCACATATGCGCCACGTTAATGCCACATCCGGAGTCACCTAGTGCAG” belongs 8660 fluorescence intensity (a.u.).
For “CCGGGAAATTCTTGTGTTGTTGTGTTGGTCTTGAGCAATTCGGAGTCACCTAGTGCAG”, the binding signal is 3630 fluorescence intensity (a.u.).
For the sequence “TCTGTACCAAACTCAATTTTAGAATTCAGAGATCCAATAACGGAGTCACCTAGTGCAG”, the binding signal was 40000 fluorescence intensity (a.u.).
“TGTTCCTCCACGTCGCTCCGCCGCTCCGCCCGCCTTGCTTCGGAGTCACCTAGTGCAG”: the binding signal is 5090 fluorescence intensity (a.u.).
With “CGTCGAACCGGCGGCGGCCCGCGCCACCCACCCTACCCGCCGGAGTCACCTAGTGCAG”, the binding signal was 49100 fluorescence intensity (a.u.).
Under “CATTCCCCTCTCCCCAATTTACCATACACACATGGATGTACGGAGTCACCTAGTGCAG” stands 3640 fluorescence intensity (a.u.); under “GCGCGCCGTCGTGGCGCTGGCGGCCACCACGGTGGTCACCCGGAGTCACCTAGTGCAG”, 4120 fluorescence intensity (a.u.); under “GCGGTGGCGGTTGGGGTGGCGAGTGGGGAGGAGGAGGCGGCGGAGTCACCTAGTGCAG”, 5880 fluorescence intensity (a.u.).
To “TTTTATCACATCGTTTTAATTTCAACCAAACTTTCAATTTCGGAGTCACCTAGTGCAG” belongs 32600 fluorescence intensity (a.u.).
In the case of “GTAAGAATTGGCTGTTAGATTGGCTATAAATGAATTGGAGCGGAGTCACCTAGTGCAG”, the binding signal is 50800 fluorescence intensity (a.u.).
With “GACGCATGCACGCCGCCACGTCGCGCGCCATGGCCACCCCCGGAGTCACCTAGTGCAG”, the binding signal was 9700 fluorescence intensity (a.u.).
To “CCGGCGGCAGTGGCCCGGCGGCGCCGCCACCTTCCGTGCCCGGAGTCACCTAGTGCAG” belongs 43700 fluorescence intensity (a.u.); to “CCGAATCCGGCCACCCCGCCGCCTCCACGCGCATCACCGCCGGAGTCACCTAGTGCAG”, 3220 fluorescence intensity (a.u.).
Consider “GTCCAATTTAATGCTGACGTTGCTGATGGAATGCCGTGGACGGAGTCACCTAGTGCAG”, for which the binding signal was 10500 fluorescence intensity (a.u.).
Turning to “TCATAATATTATAAATTTGGACAAAGATATATCATATCACCGGAGTCACCTAGTGCAG”, the binding signal is 3150 fluorescence intensity (a.u.).
Under “TCAGCTCAGCAAATTAGGATGTTTCATTAGTTAGAACAAACGGAGTCACCTAGTGCAG” stands 51600 fluorescence intensity (a.u.); under “TAGAGCGCCACATGACATCTTAGAAGCGTTTGTAGGAGTACGGAGTCACCTAGTGCAG”, 30400 fluorescence intensity (a.u.).
Consider “TCTGCTGATGATCTCTCTCTCTCTCTGTTTCAAAGCTGATCGGAGTCACCTAGTGCAG”, for which the binding signal is 44700 fluorescence intensity (a.u.).
Regarding “CTATCCGTCCAAATTAGGCTATCTCTAAAGATTAACTAACCGGAGTCACCTAGTGCAG”, the binding signal is 41000 fluorescence intensity (a.u.).
Take “CATAATATGGTAGTGTTGTTTCTCATGCAAGTATTGGCGTCGGAGTCACCTAGTGCAG”: the binding signal was 3160 fluorescence intensity (a.u.).
To “AGTATTTTAAATCATATACAAGTACGTCACATCATCACTCCGGAGTCACCTAGTGCAG” belongs 3720 fluorescence intensity (a.u.).
In the case of “TGGCAAATAGTTCCGTGATGTCAGCTTGGAAGCATCCTGCCGGAGTCACCTAGTGCAG”, the binding signal was 6410 fluorescence intensity (a.u.).
As to “TTTTGAGCCTAGTTAGTCCATGATTAGCCATAAATGCTACCGGAGTCACCTAGTGCAG”, the binding signal was 4540 fluorescence intensity (a.u.).
“GTCCCCGGCCTCGGCGCGCGGCGAGCACCGTGCCGCCCCACGGAGTCACCTAGTGCAG”: the binding signal is 24000 fluorescence intensity (a.u.).
With “TTAAGGACGATTTTGTAATTCAGCTGACAAGACGAGGGATCGGAGTCACCTAGTGCAG”, the binding signal is 4300 fluorescence intensity (a.u.).
Under “GCGGTTTATGTACACGTCAGCATTTTGCTTCCTTCCTTCCCGGAGTCACCTAGTGCAG” stands 47800 fluorescence intensity (a.u.).
Turning to “ATTTGCGCTGATATATTATCTAACGTGACACGATTAATCCCGGAGTCACCTAGTGCAG”, the binding signal was 6030 fluorescence intensity (a.u.).
For “TTCATAGAGAGGGCCGGCAACGGCCTAGGCACGCTGGTGTCGGAGTCACCTAGTGCAG”, the binding signal is 34700 fluorescence intensity (a.u.).
Consider “CTCATGTTGTTTGACGGTTTGACTCTCCTAGTTTATCATCCGGAGTCACCTAGTGCAG”, for which the binding signal is 3370 fluorescence intensity (a.u.).
For the sequence “TTGCACATGCTGATTATTACATATTGCTACGTCCTTTTGCCGGAGTCACCTAGTGCAG”, the binding signal is 3230 fluorescence intensity (a.u.).
For “GATCGTCGCGTCGTCGGCGTTGGCATCGGCATCCATGTGCCGGAGTCACCTAGTGCAG”, the binding signal is 3830 fluorescence intensity (a.u.).
Take “ACCAGTACGCATAGCATCATGTTGTTCCTGTGAAAGCATCCGGAGTCACCTAGTGCAG”: the binding signal is 3460 fluorescence intensity (a.u.).
On to “TGGTAACTAAACTGCCATGTCAGGGACAGATCGACCAGTGCGGAGTCACCTAGTGCAG”, for which the binding signal is 5160 fluorescence intensity (a.u.).
“TTTTGCTTAGCTGTTCTGTAATTGTCGATTTGAATTGGATCGGAGTCACCTAGTGCAG”: the binding signal was 3500 fluorescence intensity (a.u.).
To “CAGGAATTGAACTATTAAGATCCATTATGTTGCTCTAAAACGGAGTCACCTAGTGCAG” belongs 3310 fluorescence intensity (a.u.).
For “TAGATTGCTTTTCAGTGAAACTACGTGCACATATGCATGCCGGAGTCACCTAGTGCAG”, the binding signal is 3250 fluorescence intensity (a.u.).
For the sequence “TCACCCTGTCCTCGTCACGTCCCATTTTACATCCACCACCCGGAGTCACCTAGTGCAG”, the binding signal was 6570 fluorescence intensity (a.u.).
Turning to “TCTACTGCAATTAGTTGATTCAGCTAGTAGCAAACATAATCGGAGTCACCTAGTGCAG”, the binding signal is 54800 fluorescence intensity (a.u.).
For the sequence “ACCCCTGCGAATATATAATTTCCCCGCGAGGCCGCGAGCCCGGAGTCACCTAGTGCAG”, the binding signal was 47700 fluorescence intensity (a.u.).
Turning to “TTGAACCCCGTGTACATCAACAAACCACGTGTCCATCAAGCGGAGTCACCTAGTGCAG”, the binding signal is 6220 fluorescence intensity (a.u.).
For “TAGCCGTTAGTGCCACGTGGCGCCTTCCCATTCGACCGCCCGGAGTCACCTAGTGCAG”, the binding signal is 40600 fluorescence intensity (a.u.).

Source of the values: PMC7819943, “Rice protein-binding microarrays: a tool to detect cis-acting elements near promoter regions in rice”.
